In ChEMBL document CHEMBL2218924, “A broad activity screen in support of a chemogenomic map for kinase signalling research and drug discovery” (Biochem J, 2013) one finds residual activity data, which are given here for 23 compounds.

For experiment [1], the target named is Serine/threonine-protein kinase N2 (Homo sapiens) (UniProt Q16513). As to conditions: at 10 µM.
Experiment [2] concerns the target Tyrosine-protein kinase FRK (Homo sapiens) (UniProt P42685). Conditions: at 1 µM.
For experiment [3] the target is unchanged. Conditions: at 10 µM.
Experiment [4] addresses T1, Phosphorylase b kinase gamma catalytic chain, liver/testis isoform (Homo sapiens) (UniProt P15735).
T1 sequence (whole entry): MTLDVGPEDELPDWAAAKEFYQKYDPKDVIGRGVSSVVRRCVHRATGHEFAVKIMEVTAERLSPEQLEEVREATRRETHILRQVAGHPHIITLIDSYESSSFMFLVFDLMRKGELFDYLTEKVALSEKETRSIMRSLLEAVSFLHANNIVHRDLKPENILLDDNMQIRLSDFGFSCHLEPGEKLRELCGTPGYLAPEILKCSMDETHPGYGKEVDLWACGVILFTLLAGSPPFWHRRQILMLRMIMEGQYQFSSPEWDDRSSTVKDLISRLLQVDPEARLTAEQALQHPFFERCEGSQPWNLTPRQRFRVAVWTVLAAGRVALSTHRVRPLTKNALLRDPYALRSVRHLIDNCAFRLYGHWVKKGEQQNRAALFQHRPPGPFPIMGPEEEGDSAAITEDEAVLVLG
As to conditions: at 1 µM.

The target in experiment [5] is T1, Phosphorylase b kinase gamma catalytic chain, liver/testis isoform (Homo sapiens). Conditions: at 10 µM.
In experiment [6] the target is Serine/threonine-protein kinase pim-1 (Homo sapiens) (UniProt P11309). As to conditions: at 1 µM.
Chain of Serine/threonine-protein kinase pim-1 (Homo sapiens) (P11309 whole entry, looked up): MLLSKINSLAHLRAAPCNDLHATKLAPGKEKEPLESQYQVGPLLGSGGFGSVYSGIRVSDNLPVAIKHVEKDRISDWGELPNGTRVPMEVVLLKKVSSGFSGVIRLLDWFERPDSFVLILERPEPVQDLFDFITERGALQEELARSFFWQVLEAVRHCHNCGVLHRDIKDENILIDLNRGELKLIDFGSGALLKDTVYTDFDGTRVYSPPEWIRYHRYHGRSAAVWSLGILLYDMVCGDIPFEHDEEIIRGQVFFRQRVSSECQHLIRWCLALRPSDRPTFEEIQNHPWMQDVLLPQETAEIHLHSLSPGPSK
Experiment [7] has the same target. Conditions: at 10 µM.
Experiment [8] has as its target Serine/threonine-protein kinase pim-2 (Homo sapiens) (UniProt Q9P1W9). Conditions: at 1 µM.
Experiment [9] addresses Serine/threonine-protein kinase pim-3 (Homo sapiens) (UniProt Q86V86). Conditions: at 1 µM.
For experiment [10] the target is unchanged. As to conditions: at 10 µM.
In experiment [11] the target is Serine/threonine-protein kinase PLK1 (Homo sapiens) (UniProt P53350). Conditions: at 1 µM.
Chain of Serine/threonine-protein kinase PLK1 (Homo sapiens) (P53350 whole entry): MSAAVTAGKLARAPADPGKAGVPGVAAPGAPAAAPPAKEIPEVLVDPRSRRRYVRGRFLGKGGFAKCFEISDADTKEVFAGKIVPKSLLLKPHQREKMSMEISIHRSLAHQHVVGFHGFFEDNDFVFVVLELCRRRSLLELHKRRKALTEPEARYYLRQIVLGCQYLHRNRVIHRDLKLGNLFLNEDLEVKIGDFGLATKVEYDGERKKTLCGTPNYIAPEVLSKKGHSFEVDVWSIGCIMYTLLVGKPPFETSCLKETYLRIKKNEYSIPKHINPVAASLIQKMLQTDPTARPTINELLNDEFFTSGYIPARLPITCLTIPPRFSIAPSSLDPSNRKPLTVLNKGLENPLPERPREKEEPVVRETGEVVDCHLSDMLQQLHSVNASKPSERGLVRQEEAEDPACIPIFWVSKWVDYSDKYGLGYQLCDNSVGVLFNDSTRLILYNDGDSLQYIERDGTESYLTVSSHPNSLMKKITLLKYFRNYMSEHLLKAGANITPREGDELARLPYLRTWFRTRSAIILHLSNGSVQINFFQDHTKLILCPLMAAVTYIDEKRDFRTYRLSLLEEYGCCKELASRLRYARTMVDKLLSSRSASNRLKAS
In experiment [12] the target is T2, MAP kinase-activated protein kinase 5 (Homo sapiens) (UniProt Q8IW41).
T2 sequence (whole entry): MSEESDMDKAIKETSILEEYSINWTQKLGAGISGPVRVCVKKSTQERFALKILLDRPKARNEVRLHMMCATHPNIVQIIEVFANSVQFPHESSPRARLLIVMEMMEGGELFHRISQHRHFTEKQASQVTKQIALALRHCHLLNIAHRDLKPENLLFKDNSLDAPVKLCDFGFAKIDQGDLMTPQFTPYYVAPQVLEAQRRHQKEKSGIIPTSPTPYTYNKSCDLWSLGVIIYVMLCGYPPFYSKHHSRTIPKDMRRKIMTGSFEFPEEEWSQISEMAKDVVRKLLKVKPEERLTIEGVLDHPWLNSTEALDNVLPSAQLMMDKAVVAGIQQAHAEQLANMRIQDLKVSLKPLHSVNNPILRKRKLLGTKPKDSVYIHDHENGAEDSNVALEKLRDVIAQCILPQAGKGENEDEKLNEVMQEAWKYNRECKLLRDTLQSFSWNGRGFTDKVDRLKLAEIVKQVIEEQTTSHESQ
Conditions: at 1 µM.

The target in experiment [13] is T2, MAP kinase-activated protein kinase 5 (Homo sapiens). Conditions: at 10 µM.
Experiment [14] has as its target Serine/threonine-protein kinase pim-2 (Homo sapiens) (UniProt Q9P1W9). Conditions: at 10 µM.
Experiment [15] addresses Serine/threonine-protein kinase PLK1 (Homo sapiens) (UniProt P53350). As to conditions: at 10 µM.
The target of experiment [16] is T3, cGMP-dependent protein kinase 1 (Homo sapiens) (UniProt Q13976).
T3 sequence (whole entry): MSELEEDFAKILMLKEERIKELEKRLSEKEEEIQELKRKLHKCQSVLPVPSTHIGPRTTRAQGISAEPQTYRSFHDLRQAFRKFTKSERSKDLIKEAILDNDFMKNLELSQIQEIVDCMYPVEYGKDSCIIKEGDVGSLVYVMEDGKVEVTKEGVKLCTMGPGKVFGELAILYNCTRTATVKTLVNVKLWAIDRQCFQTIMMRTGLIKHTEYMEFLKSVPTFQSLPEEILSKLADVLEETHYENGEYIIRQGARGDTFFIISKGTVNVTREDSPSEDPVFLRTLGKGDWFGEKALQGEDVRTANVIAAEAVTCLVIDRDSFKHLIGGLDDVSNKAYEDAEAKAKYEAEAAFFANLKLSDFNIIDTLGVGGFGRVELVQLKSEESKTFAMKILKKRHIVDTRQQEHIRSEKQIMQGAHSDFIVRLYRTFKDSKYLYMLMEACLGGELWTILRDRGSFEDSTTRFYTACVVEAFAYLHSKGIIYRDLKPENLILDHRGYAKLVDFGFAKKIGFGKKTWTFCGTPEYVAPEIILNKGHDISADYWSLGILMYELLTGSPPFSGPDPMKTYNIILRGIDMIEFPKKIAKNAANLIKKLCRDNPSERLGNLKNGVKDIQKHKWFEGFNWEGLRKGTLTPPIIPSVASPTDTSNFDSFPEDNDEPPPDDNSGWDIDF
Conditions: at 1 µM.

Experiment [17] concerns the target T3, cGMP-dependent protein kinase 1 (Homo sapiens). As to conditions: at 10 µM.
Experiment [18] has as its target Serine/threonine-protein kinase N2 (Homo sapiens) (UniProt Q16513). Conditions: at 1 µM.

Chain of Serine/threonine-protein kinase N2 (Homo sapiens) (Q16513 whole entry, looked up): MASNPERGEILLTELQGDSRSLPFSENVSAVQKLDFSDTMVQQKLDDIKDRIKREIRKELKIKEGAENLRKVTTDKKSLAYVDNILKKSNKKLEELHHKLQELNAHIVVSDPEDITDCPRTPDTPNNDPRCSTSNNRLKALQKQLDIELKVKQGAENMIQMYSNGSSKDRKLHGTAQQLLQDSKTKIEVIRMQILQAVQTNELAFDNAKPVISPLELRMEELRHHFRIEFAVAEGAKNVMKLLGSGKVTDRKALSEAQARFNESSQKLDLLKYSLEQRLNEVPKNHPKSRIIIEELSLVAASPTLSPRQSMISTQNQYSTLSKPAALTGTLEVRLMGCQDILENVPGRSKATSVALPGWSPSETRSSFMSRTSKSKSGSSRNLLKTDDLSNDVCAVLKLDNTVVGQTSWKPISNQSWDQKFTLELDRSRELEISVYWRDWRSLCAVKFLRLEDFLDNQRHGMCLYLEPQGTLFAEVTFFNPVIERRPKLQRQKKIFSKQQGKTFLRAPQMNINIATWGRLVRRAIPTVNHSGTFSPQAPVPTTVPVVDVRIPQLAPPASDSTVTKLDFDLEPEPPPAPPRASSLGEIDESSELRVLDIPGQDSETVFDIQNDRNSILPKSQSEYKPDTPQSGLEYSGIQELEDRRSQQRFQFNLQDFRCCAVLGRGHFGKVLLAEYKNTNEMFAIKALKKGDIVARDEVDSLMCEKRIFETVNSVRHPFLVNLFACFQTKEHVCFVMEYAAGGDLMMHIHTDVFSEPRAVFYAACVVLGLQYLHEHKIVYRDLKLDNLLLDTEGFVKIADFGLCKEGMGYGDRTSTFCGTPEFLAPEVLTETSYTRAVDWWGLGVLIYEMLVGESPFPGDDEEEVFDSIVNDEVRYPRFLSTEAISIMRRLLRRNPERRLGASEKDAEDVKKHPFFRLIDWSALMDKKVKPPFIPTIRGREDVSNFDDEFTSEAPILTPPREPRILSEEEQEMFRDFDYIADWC
Chain of Tyrosine-protein kinase FRK (Homo sapiens) (P42685 whole entry): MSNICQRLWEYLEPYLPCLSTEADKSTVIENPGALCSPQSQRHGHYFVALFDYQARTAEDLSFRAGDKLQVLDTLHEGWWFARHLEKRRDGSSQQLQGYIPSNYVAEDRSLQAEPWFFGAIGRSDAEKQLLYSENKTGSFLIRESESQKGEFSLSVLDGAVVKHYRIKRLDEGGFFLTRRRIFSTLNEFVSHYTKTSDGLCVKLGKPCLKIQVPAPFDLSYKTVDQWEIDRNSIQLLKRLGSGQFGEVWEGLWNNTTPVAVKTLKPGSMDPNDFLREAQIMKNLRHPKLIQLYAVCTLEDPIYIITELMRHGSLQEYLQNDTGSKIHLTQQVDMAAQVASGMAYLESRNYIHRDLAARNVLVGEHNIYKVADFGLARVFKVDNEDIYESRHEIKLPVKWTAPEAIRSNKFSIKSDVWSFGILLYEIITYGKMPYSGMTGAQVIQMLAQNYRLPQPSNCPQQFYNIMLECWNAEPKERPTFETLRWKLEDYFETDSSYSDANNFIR
Chain of Serine/threonine-protein kinase pim-2 (Homo sapiens) (Q9P1W9 whole entry, looked up): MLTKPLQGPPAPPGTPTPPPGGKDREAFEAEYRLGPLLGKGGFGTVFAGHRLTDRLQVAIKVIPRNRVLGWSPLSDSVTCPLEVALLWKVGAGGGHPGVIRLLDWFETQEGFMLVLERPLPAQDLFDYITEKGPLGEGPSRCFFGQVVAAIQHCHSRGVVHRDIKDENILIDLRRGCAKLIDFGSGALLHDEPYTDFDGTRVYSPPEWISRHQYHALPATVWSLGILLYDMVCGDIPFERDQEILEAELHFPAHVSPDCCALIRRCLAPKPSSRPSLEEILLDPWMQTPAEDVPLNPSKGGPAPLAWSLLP

On to `COc1cc2ncnc(Nc3cccc(Cl)c3)c2cc1OC`, for which the residual activity in experiment [1] was found to be 76%; in [2], 53%; in experiment [3], 6%; in [4], 104%; in [5], 107%; in experiment [6], 62%. Besides, the residual activity in [7] was 48%; in experiment [8], 121%; in experiment [9] it was 112%; in experiment [10], 101%; in experiment [11], 112%.

For the compound `O=C1Cc2c([nH]c3ccc([N+](=O)[O-])cc23)-c2ccccc2N1`, the residual activity in experiment [12] was 80%; in [13] it was 81%; in [2], 67%; in [3], 46%; in experiment [8] it was 119%; in [14], 117%. The residual activity in experiment [11] came out at 105%; in [15], 100%.

For the compound `CCOC(=O)c1c(C)[nH]c(/C=C2\C(=O)Nc3ccccc32)c1C`, the residual activity is 88% in [12]; 81% in [13]; 87% in experiment [4]; 92% in [5]; 72% in [6]; 74% in experiment [15].

Regarding `COc1ccc(Cl)cc1NC(=O)Nc1cc(C)nc2ccccc12`, the residual activity in [16] turned out to be 79%; in experiment [17], 88%; in experiment [2], 94%; in experiment [3], 129%; in experiment [4] it was 92%; in experiment [5], 53%. The residual activity in experiment [6] turned out to be 87%; in [7] it was 97%; in experiment [9] it was 96%; in experiment [10] it was 99%; in experiment [11] it was 95%; in experiment [15] it was 82%.

In the case of `CN([C@@H](Cc1ccc(OS(=O)(=O)c2cccc3cnccc23)cc1)C(=O)N1CCN(c2ccccc2)CC1)S(=O)(=O)c1cccc2cnccc12`, the residual activity in [16] was 67%; in experiment [3], 79%; in experiment [5], 98%; in experiment [6], 99%; in experiment [7], 81%; in experiment [8], 98%.

For `CCCCc1c(-c2ccc(O)cc2)[nH]c2nccnc12`, the residual activity in [18] is 87%; in [1], 85%; in experiment [2], 59%; in experiment [3], 25%; in experiment [8], 140%; in [11], 82%. In addition, the residual activity in experiment [15] was 87%.

On to `Cn1c2ccccc2c2c3c(c4c5ccccc5n(CCC#N)c4c21)CNC3=O`, for which the residual activity in experiment [18] amounted to 11%; in experiment [1] it was 10%; in experiment [2] it was 42%; in [3] it was 33%; in experiment [4], 1%; in experiment [5] it was 2%. The residual activity in experiment [6] came out at 18%; in experiment [7], 22%; in experiment [8], 25%; in experiment [14], 40%; in experiment [9], 58%; in experiment [15] it was 66%.

For `CC(C)N(CCC(=O)c1ccc2ccccc2c1)Cc1ccccc1`, the residual activity in [12] came to 82%; in experiment [13], 72%; in experiment [5] it was 80%; in experiment [14] it was 127%; in experiment [11], 69%; in experiment [15], 64%.

As for `O=C1NC(=O)C(c2cn(CCCn3ccnc3)c3ccccc23)=C1Nc1ccccc1`, the residual activity worked out at 59% in experiment [13]; 26% in experiment [18]; 11% in [1]; 65% in experiment [6]; 18% in experiment [7]; 77% in [8]. Besides, the residual activity in [14] came to 54%; in [11], 76%; in experiment [15] it was 64%.

In the case of `CC(C)[C@H](CO)Nc1nc(Nc2cc(N)cc(Cl)c2)c2ncn(C(C)C)c2n1`, the residual activity in [17] was found to be 80%; in experiment [12] it was 92%; in [13], 56%; in experiment [2] it was 72%; in experiment [3], 11%; in experiment [4], 119%. Besides, the residual activity in [5] was determined as 97%; in [6], 95%; in experiment [7], 86%; in experiment [11], 50%; in experiment [15], 9%.

As for `NCCNc1ncc(C(N)=O)c(Nc2cccc(C(F)(F)F)c2)n1`, the residual activity in experiment [12] turned out to be 42%; in experiment [13], 11%; in experiment [4], 64%; in experiment [5], 22%; in experiment [6], 82%; in [7], 38%. Also, the residual activity is 60% in experiment [14], 100% in experiment [11] and 73% in [15].

Take `CCN(CC)CCNC(=O)c1c(C)[nH]c(/C=C2\C(=O)Nc3ccc(Cl)cc32)c1C`: the residual activity is 97% in experiment [12]; 49% in experiment [13]; 52% in experiment [18]; 18% in experiment [1]; 31% in experiment [2]; 1% in [3]. The residual activity was determined as 8% in experiment [4], 2% in [5], 75% in experiment [10] and 55% in experiment [15].

Regarding `CCN1/C(=C/C(C)=O)Sc2ccc(OC)cc21`, the residual activity in experiment [6] is 25%; in experiment [7], 4%; in experiment [9], 51%; in [10] it was 11%.

On to `Nc1ncnc2c1cnn2-c1ccccc1`, for which the residual activity in experiment [12] stood at 94%; in [18], 85%; in experiment [1] it was 79%; in [3], 90%; in experiment [4], 97%; in [5] it was 90%. Further, the residual activity in [7] came to 126%; in [14] it was 94%; in experiment [9], 101%; in experiment [10] it was 97%; in experiment [11], 100%; in experiment [15], 86%.

For the compound `Fc1ccc(-c2nc3n(c2-c2ccncc2)CCS3)cc1`, the residual activity in experiment [2] stood at 99%; in experiment [3], 51%; in experiment [6] it was 91%; in experiment [7], 73%; in experiment [8], 128%; in experiment [9] it was 94%. Besides, the residual activity in experiment [10] was 98%; in [11] it was 91%; in experiment [15], 82%.

For `N#C/C(=C\c1ccc(O)c(O)c1)C(=O)NCc1ccccc1`, the residual activity in experiment [12] amounted to 72%; in [13] it was 59%; in [6], 74%; in experiment [7] it was 70%; in experiment [11] it was 86%; in [15], 64%.

On to `NC(=O)c1ccc(-c2nc(-c3ccc4c(c3)OCCO4)c(-c3ccccn3)[nH]2)cc1`, for which the residual activity in [17] was 63%; in [13] it was 89%; in experiment [18] it was 120%; in experiment [1], 98%; in [2], 98%; in experiment [3] it was 89%. Moreover, the residual activity was found to be 90% in experiment [4]; 93% in experiment [5]; 96% in [9]; 97% in [10]; 81% in [11]; 71% in experiment [15].

For the compound `NC(=O)c1cccc(-c2cc(Nc3ccc(OC(F)(F)F)cc3)ncn2)c1`, the residual activity in [13] is 78%; in experiment [6] it was 89%; in experiment [7], 100%; in experiment [15], 88%.

In the case of `Cn1sc(=O)n(Cc2ccccc2)c1=O`, the residual activity in experiment [18] amounted to 91%; in [1] it was 84%; in experiment [2] it was 88%; in experiment [3], 92%; in experiment [4], 90%; in experiment [5], 98%. Also, the residual activity in experiment [7] came to 95%; in experiment [14], 143%; in experiment [9], 80%; in experiment [10], 85%; in [11], 69%; in [15], 70%.

With `COc1ccc(COc2ccc(Cc3cnc(N)nc3N)cc2OC)cc1`, the residual activity in [14] was 115%; in experiment [11] it was 80%; in [15], 71%.

In the case of `O=C(Nc1ccc(Cl)cc1)c1ccccc1NCc1ccncc1`, the residual activity in [12] came to 60%; in [13], 51%; in [2], 19%; in experiment [3] it was 1%; in experiment [8], 132%; in [14], 124%.

`O=C(c1cc2cc(O)ccc2[nH]1)c1cc2cc(O)ccc2[nH]1`: the residual activity in experiment [12] came out at 71%; in experiment [13] it was 40%; in [18], 72%; in experiment [1], 39%; in experiment [2] it was 37%; in experiment [3], 7%. Besides, the residual activity in experiment [6] stood at 60%; in [7], 24%; in [8], 80%; in [14], 64%.

As to `COc1cc2c(cc1OC)-c1n[nH]c(Nc3cccc(F)c3)c1C2`, the residual activity came out at 47% in experiment [12]; 65% in experiment [13]; 78% in experiment [6]; 112% in experiment [7]; 65% in experiment [11]; 61% in [15].
